# This is one part of a sample in which hits are shown more often than they occur.
# TTR transcr act – TTR transcription activation, primary screen | SH-SY5Y TTR promoter Gaussia luciferase, luminescence; 100% = recombinant luciferase protein wells | activation, % at 16.7 µM | 92,000 compounds, 1.3% hits;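 active means activation above the mean of all tested compounds plus 3 SD, cut at about 9.5% in these data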;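 further: cells exposed to compounds for one day before reading; 0% = median of all test compound wells on the plate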
# HuH7 TTR inh – HuH7 TTR transcription inhibition, counter-screen; shares compounds with TTR transcr act; HuH7 TTR promoter-Gaussia luciferase reporter, luminescence; 1,100 compounds, 4% hits; inhibition, % at 16.7 µM;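 active means average inhibition above the solvent-only control wells' mean plus 3 SD, cut at about 15% in these data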;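 further: 0% = cells with DMSO only and 100% = cells with inhibitor control FD; inhibitors lower well luminescence so higher value means more inhibition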
# TTR up confirm – confirmation of human transthyretin transcription activators; activation, % at 16.7 µM; shares compounds with TTR transcr act; 1,100 tested, under 10 active; SHSY5Y TTR promoter Gaussia luciferase, luminescence; 100% = purified Lucia enzyme wells, no cells;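 active means mean activation above a set limit taken from the earlier primary screen, cut at about 11% in these data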;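 further: 0% = DMSO-treated cells and 100% = recombinant Lucia luciferase without cells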
# * marks the source's active call; other numbers are inactive results.
SMILES,TTR transcr act,others
O=C(NNc1cccc(Cl)n1)Nc1ccc(F)cc1,0.3,
Cc1cccc(Cn2c(=O)c3c(nc4n3CCN4Cc3ccco3)n(C)c2=O)c1,0.0,
CCOc1ccc2nc(NC(=O)CSc3nc(SC)ns3)sc2c1,19.6*,HuH7 TTR inh=-7.5;TTR up confirm=0.6
Cc1nnc(SCc2nc3ccccc3[nH]2)s1,5.0,
COC(=O)c1ccc(N2CCN(C)CC2)c(NC(=O)c2sc3ccccc3c2Cl)c1,3.5,
CC1CCc2[nH]c3ccc(C(=O)N(C)CC(=O)Nc4ccccc4Br)cc3c2C1 (stereo not given),30.8*,HuH7 TTR inh=-42.3;TTR up confirm=0.2
CC(C)C(=O)N1CCC1(C)C(=O)NCc1cc(Cl)ccc1F (stereo not given),-0.2,
CCC1(C)C2(C#N)C(N)=NC(OC)(OC)C12C#N (stereo not given),15.5*,HuH7 TTR inh=-4.5;TTR up confirm=-0.8
Cc1ccc(C)c(NC(=O)Cc2coc3cc4c(cc23)CCC4)c1,-1.0,
O=C1CCCC/C1=C/Nc1cccc(C(F)(F)F)c1,0.1,
CCC(C)[C@H](NC(=O)N1CC(=O)Nc2ccccc21)C(=O)N[C@@H](Cc1c[nH]c2ccccc12)C(=O)O (stereo not given in full),11.6*,HuH7 TTR inh=-22.4;TTR up confirm=-0.1
CC(C)N(C[C@@H]1CSCCS(=O)(=O)N1)C(C)C,-1.1,
COc1ccc(C2CC(=O)Nc3cc(OC)c(OC)cc32)cc1 (stereo not given),0.0,
COc1ccc(-c2cc(=O)c3c(OC)c(OC)c(OC)c(OC)c3o2)cc1,-2.6,
COC(=O)c1cc(COC(=O)CNC(=O)c2cccc(C)c2)oc1C,-0.8,
Cc1cccc(OCCC(=O)Nc2nnc(C)s2)c1,17.1*,HuH7 TTR inh=-16.1;TTR up confirm=1.2
COCCNC(=O)CN(CC1CCCO1)C(=O)CCC(=O)Nc1ccccn1 (stereo not given),16.2*,HuH7 TTR inh=-4.2;TTR up confirm=-0.2
Cc1c(C(=O)N2CCOCC2)oc2ccc(S(=O)(=O)N3CCCC3)cc12,1.5,
CCCCN(C)S(=O)(=O)c1c(C)[nH]c(=O)[nH]c1=O,-0.4,
CCCCCCc1ccc(NC(=O)[C@@H]2CC=C[C@@H]3CCN(Cc4ccccc4)C(=O)[C@@H]32)cc1,-1.3,
O=C(NCCc1ccccc1)O[C@H]1CC[C@@]23CCCN2C(=O)CCC[C@H]3C1,-1.4,
CC(=O)c1ccc(OCC(O)CNCc2ccc3c(c2)OCO3)cc1 (stereo not given),-0.4,
CCN(CC)c1ccc(N=Cc2ccc([N+](=O)[O-])o2)cc1,17.0*,HuH7 TTR inh=-2.1;TTR up confirm=-0.1
CCCN=C(C)C1=C(O)c2ccccc2C1=O,1.8,
CCCC(=O)N1CCC1(C)C(=O)Nc1ccc(OC)c(OC)c1 (stereo not given),-1.1,
SMILES,TTR transcr act,others
CCCCSc1cc(=O)n(-c2ccccc2)nc1C(=O)OCC,10.4*,HuH7 TTR inh=1.9;TTR up confirm=-1.3
CCOc1ccc(C(NC(=O)/C=C/c2ccco2)c2ccc(OC)c(OC)c2)cc1 (stereo not given),-0.5,
COC(=O)c1cnc(Nc2nc(C(N)Cc3ccccc3)cs2)nc1C(F)(F)F (stereo not given),-0.3,
O=C(Nc1ccccc1)c1cc2n(n1)C(C(F)(F)F)CC(C1CC1)N2 (stereo not given),13.9*,HuH7 TTR inh=-14.8;TTR up confirm=0.8
COc1cc(C(=O)NC(=S)Nc2ccc3ccccc3c2)cc(OC)c1OC,2.0,
O=S(=O)(O)c1ccc(Cl)c(Cl)c1,-0.8,
CC1=C(C(=O)OCc2ccccc2)C(c2ccccc2Cl)NC(=O)N1C (stereo not given),2.4,
CCN(CC)C(=O)Cn1c2ccccc2c2nc3n(c(=O)c21)CCS3,-1.0,
CC(C)(C)OC(=O)NCCCCCNC(=O)c1ncn2c1c(=O)[nH]c1ccccc12,-0.1,
COc1ccc(/C=N/NC(=O)c2ccccc2NC(=O)c2ccco2)c(OC)c1,-1.0,
Cc1cc(C)nc(NCc2ccc(Cl)cc2)n1,-0.8,
Cc1cccc(CNS(=O)(=O)c2ccc(-c3ccc(=O)[nH]n3)s2)c1,0.1,
CCOc1ccc(OCCCCNC(C)(C)C)cc1,1.6,
CCOCCOC(=O)COC(=O)c1ccccc1NC(=O)c1ccccc1,12.3*,HuH7 TTR inh=-12.0;TTR up confirm=1.5
CC(C)(C)OC(=O)CNC(=O)c1nc[nH]c1C(=O)N1CCN(c2ccccc2)CC1,3.1,
Cc1nn(C)cc1C(C)NC(=O)c1cc(COc2ccc(F)c(F)c2)on1 (stereo not given),-1.6,
O=C(CN1C(=O)NC2(CCCC2)C1=O)NC(c1ccccc1)c1ccccc1,-0.9,
Cc1cc(Cl)nc2c(C(C)C)cccc12,17.2*,HuH7 TTR inh=-10.5;TTR up confirm=-0.8
Cc1ccc([C@H]2C[C@@H](O)[C@H](n3cc(-c4ccc(F)cc4)nn3)CN2C(=O)c2cccs2)cc1,10.6*,HuH7 TTR inh=14.6*;TTR up confirm=-0.2
CC1CCC2(CC1)CCC2NCc1ccc(Cl)c(Cl)c1 (stereo not given),0.1,
Cc1ccc(N2C(=O)CC(Cn3nc(C)cc3C)C2=O)cc1 (stereo not given),-1.4,
O=C1C(Cl)=C(NCCCN2CCOCC2)C(=O)N1CCc1ccccc1,69.5*,HuH7 TTR inh=-2.7;TTR up confirm=-0.7
O=C(NC1CCCCC1)C(c1ccccc1)n1c(=O)c(-c2ccco2)nc2ccccc21 (stereo not given),1.1,
CC1(c2nnnn2Cc2ccccc2)CCC(=O)N1CCc1ccccc1F (stereo not given),11.2*,HuH7 TTR inh=-11.3;TTR up confirm=-0.1
c1nc(NCC2CC2)c2cc(-c3ccc4c(c3)OCO4)ccc2n1,-0.5,
SMILES,TTR transcr act,others
O=C(CSc1nnc(Cc2ccccc2)o1)N1CCc2ccccc21,0.4,
CCCNC(=O)C1(C)CCN(Cc2noc(-c3ccccc3OC)n2)C1 (stereo not given),-2.2,
CC1=C(C(=O)N(C(C)C)C(C)C)CC(CC(=O)NC2CC2)C(=O)N1CCCN1CCCC1=O (stereo not given),-0.2,
COc1ccc(CCNC(=O)c2ccc(OC)c(OC)c2)cc1OC,2.5,
O=C(Nc1ccc(Cl)cc1)OC[C@@H]1CSCCS(=O)(=O)N1,-0.6,
CCCC(NC(=O)c1c(C)noc1C)C12CC3CC(CC(C3)C1)C2 (stereo not given),0.7,
CCc1nc2c(OCc3ccc(F)c(F)c3)cccn2c1N(C)C(=O)c1cccs1,-2.6,
O=c1[nH][nH]c2c1[C@H](c1ccc(Cl)cc1)O[C@H](C1CC1)C2,5.0,
Cc1ccc(C(=O)Nc2nnc(-c3ccco3)o2)cc1,5.6,
COc1ccc(C2CC(c3ccc(OC)c(OC)c3)=NN2S(C)(=O)=O)cc1 (stereo not given),-0.8,
COc1cccc2cc3c(nc12)C[C@@H]1CCCC(=O)N2CCC[C@@]12C3,0.3,
CC(=O)NC(C)c1cc(Cl)c2cccnc2c1O (stereo not given),-5.6,
COc1ccc(CC(=O)NCc2ccccc2)cc1OC,0.1,
CCCn1c(SCC(=O)N2CCCc3ccccc32)nnc1-c1ccccn1,0.1,
O=C(N=C1SC2CS(=O)(=O)CC2N1Cc1ccccc1)C1CC1 (stereo not given),-0.2,
CCCOc1ccc(C(=O)OCC(=O)c2c(N)n(C)c(=O)n(C)c2=O)cc1OC,-0.3,
O=C1c2cccc3cccc(c23)C(c2nc3ccccc3[nH]2)N1C1CC1 (stereo not given),-0.7,
Cn1nc(C(=O)N2CCC(C(N)=O)CC2)c2c1-c1ccccc1SC2,2.8,
COc1ccc(/C=N/NC(=O)C(N)=O)c(OC)c1OC,12.9*,HuH7 TTR inh=-4.1;TTR up confirm=0.4
CC(CCCN(C)C)C(Cc1ccccc1)c1ccccc1 (stereo not given),-2.0,
COc1ccc(CN2CCNC(=O)C2CC(=O)NC2CCCCCC2)c(F)c1 (stereo not given),-0.6,

# Screens deposited in PubChem BioAssay by The Scripps Research Institute Molecular Screening Center.
